Reference: the supplement of paper PMC8773631
Where “and” joins values, the source holds several entries; their conditions need not be identical. Identical values can stand only once. Counter-ions that a name gives are not always drawn. ± gives the uncertainty stated by the source.

Each compound was assayed on NCC-MFS5-C1 (assay: cell viability relative to DMSO control; higher = less growth inhibition). Conditions: 10 µM; treatment time: 3 days.
Protocol: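 NCC-MFS5-C1 myxofibrosarcoma cells (1x10^4 per well, 384-well) were treated on day 2 with 10 µM of each drug. On day 5, viability was read by CCK-8 absorbance at 450 nm and normalised to the DMSO control (%), n = 2.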

First: Cc1cc(Nc2ncc(Cl)c(Nc3ccccc3S(=O)(=O)C(C)C)n2)c(OC(C)C)cc1C1CCNCC1 [Ceritinib (LDK378)]
Second: C=CC(=O)N1CCC(Oc2cc3c(Nc4ccc(Cl)c(Cl)c4F)ncnc3cc2OC)CC1 [Poziotinib (HM781-36B)]
The cell viability of the first is lower: 7.58 ± 6.4% for the first, 68.6 ± 1% for the second.

Compared with `O=[n+]1c(CBr)c(CBr)n([O-])c2ccccc21` [Conoidin A], `CC(=O)Oc1ccccc1C(=O)O` [Aspirin] is lower in cell viability: 86.4 ± 1.1% for the first, 81.4 ± 1.1% for the second.

Going from `CN(C)C/C=C/C(=O)Nc1cc2c(Nc3ccc(F)c(Cl)c3)ncnc2cc1O[C@H]1CCOC1` [Afatinib (BIBW2992)] to `CNC(=O)c1cc(Oc2ccc(NC(=O)Nc3ccc(Cl)c(C(F)(F)F)c3)c(F)c2)ccn1` [Regorafenib (BAY 73-4506)], the cell viability rises from 9.65 ± 4.3% to 85.6 ± 6.8%.

`O=P(O)(O)C(O)(Cn1ccnc1)P(=O)(O)O` [Zoledronic Acid] and `NCC(=O)CCC(=O)O` [5-Aminolevulinic acid HCl] are within error of each other in cell viability: 84.5 ± 7.6% for the first, 85.7 ± 2.2% for the second.

`Cc1ccc(NC(=O)c2ccc(CN3CCN(C)CC3)cc2)cc1Nc1nccc(-c2cccnc2)n1` [Imatinib (STI571)] and `CCN1CCN(Cc2ccc(Nc3ncc(F)c(-c4cc(F)c5nc(C)n(C(C)C)c5c4)n3)nc2)CC1` [Abemaciclib] are within error of each other in cell viability: 72.9 ± 3.3% for the first, 76.5 ± 6.7% for the second.

`Nc1[nH]cnc2ncnc1-2` [Adenine HCl] and `S=c1[nH]cnc2nc[nH]c12` [Mercaptopurine (6-MP)] are within error of each other in cell viability: 98.1 ± 6.5% for the first, 93.5 ± 3% for the second.

`COC(=O)C[C@](O)(CCCC(C)(C)O)C(=O)O[C@@H]1C(OC)=C[C@]23CCCN2CCc2cc4c(cc2[C@H]13)OCO4` [Homoharringtonine] and `COc1cc2c(cc1O)CC[C@@H]1[C@@H]2CC[C@]2(C)[C@@H](O)CC[C@@H]12` [2-Methoxyestradiol (2-MeOE2)] are within error of each other in cell viability: 54 ± 5.4% for the first, 57.5 ± 7.6% for the second.

First: CNC(=O)c1cc(Oc2ccc(NC(=O)Nc3ccc(Cl)c(C(F)(F)F)c3)cc2)ccn1 [Sorafenib Tosylate]
Second: CS(=O)(=O)c1ccc(C(=O)Nc2ccc(Cl)c(-c3ccccn3)c2)c(Cl)c1 [Vismodegib (GDC-0449)]
The cell viability of the first is lower: 45.3 ± 1.9% for the first, 70.2 ± 7.4% for the second.

First: COc1cc2/c(=N/c3ccc(Br)cc3F)nc[nH]c2cc1OCC1CCN(C)CC1 [Vandetanib (ZD6474)]
Second: COc1cc(Nc2c(C#N)cnc3cc(OCCCN4CCN(C)CC4)c(OC)cc23)c(Cl)cc1Cl [Bosutinib (SKI-606)]
The cell viability of the first is higher: 52.5 ± 2.8% for the first, 22.1 ± 0.85% for the second.

First: O=C(CCBr)N1CCN(C(=O)CCBr)CC1 [Pipobroman-D8]
Second: CCS(=O)(=O)N1CCN(c2ccc(Nc3ncc(C(N)=O)c(NC4CC4)n3)cc2)CC1
The cell viability of the first is higher: 108 ± 6.2% for the first, 61.5 ± 1.8% for the second.

Compared with `CO[C@H]1C[C@@H]2CC[C@@H](C)[C@@](O)(O2)C(=O)C(=O)N2CCCC[C@H]2C(=O)O[C@H]([C@H](C)C[C@@H]2CC[C@@H](OCCO)[C@H](OC)C2)CC(=O)[C@H](C)/C=C(\C)[C@@H](O)[C@@H](OC)C(=O)[C@H](C)C[C@H](C)/C=C/C=C/C=C/1C` [Everolimus (RAD001)], `COc1cccc2c1C(=O)c1c(O)c3c(c(O)c1C2=O)C[C@@](O)(C(=O)CO)C[C@@H]3O[C@H]1C[C@H](N)[C@H](O)[C@H](C)O1` [Doxorubicin (Adriamycin)] is lower in cell viability: 64.9 ± 4.7% for the first, 37.47 ± 0.32% for the second.

`CC(C)C(=O)Nc1ccc([N+](=O)[O-])c(C(F)(F)F)c1` [Flutamide] and `CCCCNC(=O)NS(=O)(=O)c1ccc(C)cc1` [Tolbutamide] are within error of each other in cell viability: 78.3 ± 6% for the first, 82.5 ± 3.6% for the second.

Compared with `CN(CCOc1ccc(CC2SC(=O)NC2=O)cc1)c1ccccn1` (stereo not given) [Rosiglitazone], `CCc1ccc(CCOc2ccc(CC3SC(=O)NC3=O)cc2)nc1` (stereo not given) [Pioglitazone] is higher in cell viability: 88.53 ± 0.85% for the first, 95.3 ± 2.9% for the second.

`CCN(CC)CCOc1ccc(C(=C(Cl)c2ccccc2)c2ccccc2)cc1` [Clomifene citrate] and `CC/C(=C(/CC)c1ccc(O)cc1)c1ccc(O)cc1` [Diethylstilbestrol] are within error of each other in cell viability: 85.1 ± 8.8% for the first, 87.8 ± 22% for the second.

First: CN(C)C/C=C/C(=O)Nc1cc2c(Nc3ccc(F)c(Cl)c3)ncnc2cc1O[C@H]1CCOC1 [Afatinib (BIBW2992) Dimaleate]
Second: COc1cc(OC)cc(N(CCNC(C)C)c2ccc3ncc(-c4cnn(C)c4)nc3c2)c1 [Erdafitinib]
The cell viability of the first is lower: 15 ± 7% for the first, 33.1 ± 2% for the second.

First: C[C@]12CC[C@@H]3c4ccc(O)cc4C[C@@H](CCCCCCCCC[S+]([O-])CCCC(F)(F)C(F)(F)F)[C@H]3[C@@H]1CC[C@@H]2O (stereo not given in full) [Fulvestrant]
Second: O=C1c2c(O)ccc(O)c2C(=O)c2c(NCCNCCO)ccc(NCCNCCO)c21 [Mitoxantrone 2HCl]
The cell viability of the first is higher: 74.38 ± 0.27% for the first, -0.766 ± 0.85% for the second.

Going from `Nc1nc2[nH]cnc2c(=S)[nH]1` [Thioguanine] to `Nc1nc(Cl)nc2c1ncn2[C@H]1C[C@H](O)[C@@H](CO)O1` [Cladribine], the cell viability falls from 90.3 ± 0.61% to 80 ± 9.5%.

With `CC(=O)c1c(C)c2cnc(Nc3ccc(N4CCNCC4)cn3)nc2n(C2CCCC2)c1=O` the cell viability was 50.3% and 42.8%.
